Experimental data: PubChem BioAssay (NCI)
“And” between values parts separate entries of the source, which are not always exact repeats. Equal entries are not always repeated. Compounds without any hit were thinned out: in the full panel of roughly 79,000, 15% have a hit. Unmarked numbers belong to inactive results. The source made the active and inactive calls. Cut-off read from the data, not from the text of the source: active = growth inhibition above about 70%; inactive = the rest.

How the values were obtained:
[1] = NCI Yeast Anticancer Drug Screen. Data for the rad50 strain (AID 155);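 note: 0% = growth of vehicle-only cultures of the same strain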; conditions: S. cerevisiae rad50 strain growth inhibition; at 50.0 µM; active compounds read high
Summary of the method: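 Readout: growth inhibition relative to vehicle-treated cultures. Compound exposure was carried out in a genetically defined yeast strain deficient in DNA damage repair.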

[2] = NCI Yeast Anticancer Drug Screen. Data for the mec2-1 strain (AID 157); conditions: S. cerevisiae mec2-1 strain, at 50.0 µM, active compounds read high
Summary of the method: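 Each compound was tested on mec2-1 yeast, a strain altered in DNA damage repair or cell cycle control. Growth inhibition is reported relative to vehicle.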

[3] = NCI Yeast Anticancer Drug Screen. Data for the sgs1 mgt1 strain (AID 161);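 note: 0% = growth of cultures given vehicle only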; conditions: S. cerevisiae sgs1 mgt1 strain, at 50.0 µM, active compounds read high
Summary of the method: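 Read-out: growth inhibition vs vehicle controls. Cells: mutant yeast strain deficient in DNA damage repair.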

[4] = NCI Yeast Anticancer Drug Screen. Data for the cln2 rad14 strain (AID 165);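 note: 0% = growth equal to vehicle treated cultures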; conditions: S. cerevisiae cln2 rad14 strain, at 50.0 µM, active compounds read high
Summary of the method: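 Test compounds were added to cln2 rad14 yeast cultures; inhibition of growth was then determined by comparison with vehicle treatment.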

[5] = NCI Yeast Anticancer Drug Screen. Data for the bub3 strain (AID 167); conditions: S. cerevisiae bub3 mutant strain, at 50.0 µM, active compounds read high
Summary of the method: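 Readout: yeast growth inhibition, expressed relative to vehicle-only wells. The test organism is a mutant strain from a panel with lesions in DNA repair or checkpoint genes.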

[6] = NCI Yeast Anticancer Drug Screen. Data for the mlh1 rad18 strain (AID 175); conditions: S. cerevisiae mlh1 rad18 strain growth inhibition; at 50.0 µM; active compounds read high
Summary of the method: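 Inhibition values reflect reduced growth of mutant yeast versus vehicle-treated controls following compound exposure; the mutations affect DNA damage repair.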

SMILES | growth inhibition [1] | growth inhibition [2] | growth inhibition [3] | growth inhibition [4] | growth inhibition [5] | growth inhibition [6]
O=P(Cc1ccccc1)(Oc1ccccc1)Oc1ccccc1 | 89.8% (active) | 56.5% | 82.2% (active) | 24.8% | 40.1% | 74.8% (active)
NC(N)=N/N=C/c1c[nH]c2ccccc12 | -5.4% | -14.2% | -18% | 4.8% | -10.1% | -25.1%
O=C(c1ccccc1)C1C(c2ccccc2)N1Cc1ccccc1 (centres undefined) | 0.35% | 12.2% | 10.2% | 6.15% | 9.65% | -2.9%
OCC(O)C(O)CO (centres undefined) | 6.7% and 6.95% | -0.55% and 8.95% | 3.55% and 0.4% | -61.8% and 20.8% | 12.1% and 24.6% | -1.05% and 0.1%
CC(C)CC1N=C(N(C)N=O)OP1(=O)NNc1ncccn1 (centres undefined) | -5.5% | -14.9% | -15.4% | 6.65% | 13.8% | 13.9%
O=C(C1CO1)C(Cl)(Cl)Cl (centres undefined) | -3.95% | -6.85% | 3.8% | -8.2% | -15.2% | -2.35%
CCOP(=O)(OCC)c1cc2cc(O)ccc2oc1=O | -40% | -26% | -32.2% | 2.75% | -8.75% | -50.7%
COc1ccc2nc3ccccc3nc2c1 (tested in a mixture with another compound) | 30.2% | 35.2% | 27.2% | 19.6% | 24.1% | 30.8%
CN1CC(NC(=O)N(CCCl)N=O)CC2c3cccc4c3c(cn4N=O)CC21 (centres undefined) | 17.8% | 10.6% | 21.4% | 18.6% | -3.7% | 52.1%
O=C([O-])C(F)(F)F.O=[N+]([O-])O.[Co+3].[NH2-].[NH2-].[NH2-].[NH2-].[NH2-] | 5.25% | 2% | 7.7% | -5.65% | 5% | 39.6%
CC1(O)CCC(O)CC1CC(=O)O (centres undefined) | 11.8% | 8.5% | 9.45% | 22.1% | -0.15% | 11.4%
COc1ccc(CCN(C)C(C)C2C3CC4CC(C3)CC2C4)cc1OC (centres undefined) | 35.5% | 11.3% | 19.2% | -16.4% | -1.1% | 17.9%
CC1([N+](=O)[O-])COP(=O)(NCC2CCCO2)OC1 (centres undefined) | 4.8% | -23.9% | -2.9% | -4.1% | 0.35% | 3.95%
CCOP(=O)(NC(C)C)OCC | -4.55% | -18.6% | -2.8% | 16.9% | 6.8% | -1.8%
O=C(O)C1CCCC(C(=O)O)[N-]1.O=C(O)C1CCCC(C(=O)O)[N-]1.[Cr+2] (centres undefined) | 31% | -3.5% | 15.8% | -14.5% | -2% | 14.3%
CC1(Cl)CC2C(CC1Sc1nnnn1-c1ccccc1)C2(C)C (centres undefined) | -7.45% | -35.2% | -7.2% | -20.6% | -18.4% | -7.2%
COc1ccc([N+](=O)[O-])cc1CNCCCl | -2.75% | 24.6% | 36.5% | -14.8% | 20.1% | 19.4%
O=[N+]([O-])O.[Sm] | 12.3% | 3.95% | 26.8% | 17.1% | 15.7% | -18.4%
CN1C(=O)CC(=O)N(C)P1(=O)Oc1ccccc1 | -6% | 3.25% | 14% | -1.6% | -1.7% | 4.15%
NC(=O)OCCc1c2ccccc2nc2ccccc12 | 19.6% and 47.6% | 3.75% and 51.5% | 11.5% and 49.9% | 2.6% and 42.4% | 8.15% and 34.1% | 16.1% and 64.5%
COc1ccc2c3c([nH]c2c1)C(C)N(C)CC3 (centres undefined) | 16.4% | 1.85% | -10.7% | -5.05% | 43.4% | -16.9%
Cc1[nH]cc2c1C(c1ccccc1F)=NCC(=O)N2 | 19.7% | -3.5% | 17.4% | -13.7% | 8.4% | 0.1%
CC(=O)CC(C)=O.CC(=O)CC(C)=O.[Mn] | 17.1% | 1.05% | 1.75% | -42.2% | -3.3% | -2.5%
Cc1cc(Cl)ccc1NC(=O)/C(CC(=O)CC(c1ccccc1)c1c(O)c2ccccc2oc1=O)=N\O (centres undefined) | -14.9% | -8.4% | 3.05% | -37.6% | -29.1% | -5.8%
COc1cc(C(N)Cc2ccccc2)ccc1O (centres undefined) | -9.85% | 1% | -1.25% | -33.1% | 26.6% | 4.6%
Cc1ccc(NC2=NCCS2)cc1Cl | 3.05% | 7.15% | 12.1% | 10.8% | 10.2% | 16.1%
O=[N+]([O-])c1ccc([As](=O)(O)c2cccc([N+](=O)[O-])c2)cc1 | 0.8% | 1.3% | 0.65% | -28.9% | 38.9% | 7.4%

SMILES | growth inhibition [1] | growth inhibition [2] | growth inhibition [3] | growth inhibition [4] | growth inhibition [5] | growth inhibition [6]
[Pd].[Pd].[S-]CC[S-].[S-]CC[S-].c1ccc([PH+](c2ccccc2)c2ccccc2)cc1.c1ccc([PH+](c2ccccc2)c2ccccc2)cc1 | -4.9% | 5.5% | 8.9% | -22.1% | -2.35% | 13.1%
CC(C)(OOC(C)(C)c1ccccc1)c1ccccc1 | -13.1% | -16% | 4.6% | -40.9% | 6.05% | -8.95%
CC(C)N(C#N)C(C)C | 16.6% | -0.75% | 1.85% | 9.6% | 0.25% | 6.25%
NCCN.NCCN.[Cl-].[O]=[Re]=[O] | -8.05% | -8.55% | 6.4% | -62.5% | -22.4% | -0.6%
CCSCCC(N)C(=O)O (centres undefined) | 0.15% and -21.3% | -13.9% and -15% | -37.8% and -2% | -70.4% and -32.9% | -19.9% and 6.05% | -13.2% and -28.6%
O=C(Nc1ccc([As](=O)(O)O)cc1)Nc1cccc(Cl)c1Cl | 37.9% | 36.3% | -8% | 0.3% | 44.1% | 34.9%
[N-]=[N+]=Nc1cc(=O)oc2ccccc12 | 25.6% | 10.2% | -8.25% | 13.6% | 0.9% | 1.1%
[Br][Ni][Br].c1ccc([PH+](CC[PH+](c2ccccc2)c2ccccc2)c2ccccc2)cc1 | -36.1% | -7.15% | -23.8% | 32.2% | 8.9% | 0.9%
C1CC[N-]CC1.CC(=N\O)/C(C)=N/O.CC(=N\O)/C(C)=N/O.[CH2-]c1ccccc1.[Co+2] | -3.75% | -0.9% | -13.4% | -36% | 16.4% | -4.5%
CC(=O)CC(C)=O.CC(=O)CC(C)=O.CC(=O)CC(C)=O.[Sm] | 53% | 13.8% | 37.1% | 31.9% | 9.1% | 33.8%
NC(Cc1cccc(F)c1)c1nn[nH]n1 (centres undefined) | -7.6% | 2.35% | -0.1% | -22.8% | 1.65% | -0.7%
CC(C)CC(=O)[O-].N.N.N.N.N.[Co+3].[O-][Cl+3]([O-])([O-])[O-] | -4.85% | 23.4% | -19.6% | 21.8% | -10.1% | -19.1%
C=CCC1(CC=C)C(=O)N(C)C(=O)N(C)C1=O | 7.25% | 13.7% | -6.75% | 8.45% | 5.2% | -6.95%
C[n+]1c[se]cn1 | -2.9% | 9.25% | -8.2% | 1.2% | -14.1% | 0.55%
CN(C)c1ccc(C=Cc2ccc([N+](=O)[O-])cc2)cc1.[C-]#[O+].[C-]#[O+].[C-]#[O+].[Cr] | -16.1% | -5.1% | -11.6% | 24.8% | -7.35% | -10.1%
C1CC[N-]CC1.CC(=N\O)/C(C)=N/O.CC(=N\O)/C(C)=N/O.N#C[CH-]CC#N.[Co+2] | 31.4% | 19.2% | 25.3% | -19.4% | 28.5% | 38.9%
CC(C)OC(=S)S.[Cu+2] | -7% | -6.7% | -2.4% | -31.6% | -15.2% | 2.4%
CCCCCCCCCCCCCCCCOc1ccc(S(=O)(=O)F)cc1C(=O)Nc1ccc(S(=O)(=O)Nc2cccc3ccccc23)cc1 | 3.3% | 1.9% | -2.75% | -3.05% | -0.3% | 5.35%
CCN(CC)C1C=CCCC1 (centres undefined) | -18.1% | -8.05% | -20.1% | 0.75% | -11.7% | -7.3%
CC[As](=O)(O)c1ccc(I)cc1 | 3.6% | -8.4% | -1.95% | -11.8% | 12.8% | 5.95%
O=C(O)C(CSC(c1ccccc1)c1ccccc1)N1C(=O)c2ccccc2C1=O (centres undefined) | 47.9% | 36.4% | 46.4% | 43.3% | 29.1% | 44.7%
OC[CH2][Hg][I] | 99.8% (active) | 99.8% (active) | 99.8% (active) | 99.8% (active) | 99.8% (active) | 99.8% (active)
N#C[C@H](OC1OC(COC2OC(CO)C(O)C(O)C2O)C(O)C(O)C1O)c1ccccc1 (some centres undefined) | -34.5% | -34.6% | -20.6% | -1.3% | -29.1% | -28.1%
O=P1(N2CCOCC2)OC(c2ccccc2)=CCN1c1ccc(Cl)cc1 (centres undefined) | -8.9% | 1.3% | -1.85% | -20.1% | 5.2% | 6.55%
C[C@]12C=CC(=O)NC[C@@H]1CC[C@@H]1[C@@H]2CC[C@]2(C)[C@@H](OC(=O)COc3ccc(N(CCCl)CCCl)cc3)CC[C@@H]12 | 18.1% | 5.05% | 8.1% | 1.2% | 3.05% | -7.65%
O=NNc1ncccn1 | -20.2% | -11.7% | 3.7% | 4.3% | -0.2% | -23%
Cc1ccc(C2=CCNCC2)cc1 | -9.45% | -24.3% | -4.3% | 6.75% | -12% | -2.65%
